The text below walks through data of ChEMBL document CHEMBL1201862, “PubChem BioAssay data set” (2004).

In all, about 57,000 […] went through this assay and about 4,200 (7.4%) were called active. Cut-off read from the data, not from the text of the source: active = GI50 up to about 1.1 µM and inactive = higher. Not all results are given here. Results with a measured potency or affinity are listed apart.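 Test compounds were applied to cells in 96-well plates for 48 hours at 5 doses. At the GI50, growth is halved.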

For this assay, the system named is UACC-62. Nature of the assay: NCI tumour cell line growth inhibition, 48 h.
For the substance “[Bis(aminomethyl)tetramethylenesilane]dichloropaltinum(II), CHEMBL2146205”, the GI50 came out at 16 µM. In the case of “[Bis(aminomethyl)ethylmethylsilane]tetrachloroplatinum(IV), CHEMBL2146192” it was 2.39 µM; in that of CISPLATIN, CHEMBL11359, 1.18 µM.

With “[Bis(aminomethyl)dimethylsilane]tetrachloroplatinum(IV), CHEMBL2146190”, the GI50 came to 4.57 µM. With “[Bis(aminomethyl)diethylsilane]tetrachloroplatinum(IV), CHEMBL2146203” the figure was 3.93 µM; with “[Bis(aminomethyl)pentamethylenesilane]tetrachloropaltinum(IV), CHEMBL2146204”, 0.935 µM; with “cis-Bis[[(trimethylsilyl)methyl]amino]tetrachloroplatinum(IV), CHEMBL2146191”, 5.21 µM. “[Bis(aminomethyl)pentamethylenesilane]dichloropaltinum(II), CHEMBL2146202” returned a GI50 of 2.72 µM. “[Bis(aminomethyl)dimethylsilane]dichloroplatinum (II), CHEMBL2146201” displayed a GI50 of 15.3 µM. On to “mu-(1,7-nanodiamine-N,N')bis-(cis-aminedichloroplatimum (II)), CHEMBL2146215”, for which the GI50 was 3.44 µM.

As to “[Bis(aminomethyl)tetramethylenesilane]tetrachloropaltinum(IV), CHEMBL2146189”, the GI50 came out at 3.87 µM.
